High-throughput results deposited in PubChem by several laboratories.
Hits are enriched below; roughly 1.3% of the tested compounds scored in any of these assays.
NR5A2 inv ag: suppresses constitutive activity of human LRH-1. O00482. AID 602396. actives 0.13% (n = 360,000). HEK293T StAR-luciferase reporter, LRH-1 transfected, 24 h. inhibition, % at 3.6 µM;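 active means inhibition above the mean inhibition of all tested compounds plus 3 SD, cut at about 73% in these data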;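 further: 0% = DMSO wells and 100% = reporter-only cells lacking LRH-1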
Target sequence (O00482 whole entry, looked up): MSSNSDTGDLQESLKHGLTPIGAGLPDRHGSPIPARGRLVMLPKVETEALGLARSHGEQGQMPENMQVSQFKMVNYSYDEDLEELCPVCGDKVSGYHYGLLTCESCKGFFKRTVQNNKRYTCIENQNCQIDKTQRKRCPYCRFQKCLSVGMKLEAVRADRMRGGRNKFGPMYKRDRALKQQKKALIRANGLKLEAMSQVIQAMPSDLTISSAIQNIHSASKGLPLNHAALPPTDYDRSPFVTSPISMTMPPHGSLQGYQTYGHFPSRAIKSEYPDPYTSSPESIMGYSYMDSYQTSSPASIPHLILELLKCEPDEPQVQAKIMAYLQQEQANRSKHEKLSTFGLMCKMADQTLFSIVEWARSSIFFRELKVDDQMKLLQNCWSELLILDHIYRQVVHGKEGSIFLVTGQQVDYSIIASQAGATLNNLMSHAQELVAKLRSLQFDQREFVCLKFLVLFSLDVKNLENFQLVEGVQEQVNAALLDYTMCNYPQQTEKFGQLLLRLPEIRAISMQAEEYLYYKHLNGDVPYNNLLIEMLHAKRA
SRC3 inh: inhibitors of human steroid receptor coactivator 3 (SRC3) | Q9Y6Q9 | HEK293 GAL4-SRC3 luciferase reporter, luminescence | inhibition, % at 3.6 µM | actives 0.17% (n = 360,000) | AID 588352;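 active means inhibition above a per-campaign cutoff, the mean of all compounds plus 3 SD, cut at about 60% in these data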;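 further: 0% = DMSO-treated cells and 100% = gossypol-treated cells at 36 µM; higher means less SRC3-driven luciferase light from the GAL4 reporter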
Gli-Sufu block: Gli-Sufu pathway antagonism; Sufu-KO-LIGHT fibroblasts, Gli luciferase reporter luminescence; inhibition, % at 5 µM; actives 0.74% (n = 340,000); AID 588413;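 active means inhibition above about 55%, limit read from the data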;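 further: 0% = DMSO-treated cells and 100% = wells with medium but no cells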
SRC1 inh: inhibitors of human steroid receptor coactivator 1 (SRC1); HEK293 GAL4-SRC1 luciferase reporter, luminescence; AID 588354; inhibition, % at 3.6 µM; actives 0.12% (n = 360,000); Q15788;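 active means inhibition above the campaign mean plus 3 SD, with each screening campaign given its own cutoff, cut at about 60% in these data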;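 further: 0% = DMSO treated cells and 100% = gossypol at 36 µM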
SRC2 inh: human SRC2 (NCOA2) inhibition; Q15596; HEK293 GAL4-SRC2 luciferase reporter, luminescence; inhibition, % at 9 µM; actives 0.17% (n = 370,000);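 active means inhibition above the mean inhibition of all tested compounds plus 3 SD, set per campaign, cut at about 52% in these data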;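 further: 0% = DMSO treated cells and 100% = cells given Gossypol at 36 µM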
COUP-TFII inh: NR2F2 (human) inhibition, primary screen. HEK293T NGFI-A luciferase reporter, luminescence. actives 0.7% (n = 370,000). inhibition, % at 8.6 µM. P24468;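 active means inhibition above a per-plate cutoff, mean inhibition of test wells between control levels plus 3 SD, cut at about 38% in these data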;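 further: cells cotransfected with COUP-TFII expression vector driving the NGFI-A reporter; 0% = median of COUP-TF2 test wells and 100% = reporter-only cells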
Gal4-VP16 ctr: VP16 inhibition counter-screen for COUP-TFII; inhibition, % at 8.5 µM; HEK293 Gal4-VP16 luciferase reporter, luminescence; shares compounds with COUP-TFII inh; actives 25% (n = 2,500); in the data active means inhibition above about 13%
COUP-TFII conf: confirmation of human COUP-TFII (NR2F2) inhibitors; AID 687008; inhibition, % at 8.5 µM; HEK293 NGFI-A luciferase reporter, luminescence; actives 45% (n = 2,500); shares compounds with COUP-TFII inh;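 active means mean inhibition over three repeats above a set limit taken from the earlier primary screen, cut at about 38% in these data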;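 further: 100% = cells given the luciferase reporter alone without the COUP-TF2 vector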
Numbers without * were called inactive; / = no result given; ! = not active in a repeat.

SMILES | NR5A2 inv ag | SRC3 inh | Gli-Sufu block | SRC1 inh | SRC2 inh | COUP-TFII inh | Gal4-VP16 ctr | COUP-TFII conf
O=c1[nH]c2cc(Cl)ccc2n1C1CCN(Cc2ccc(-c3nc4ccc(F)cc4nc3-c3ccccc3)cc2)CC1 | / | / | / | / | -10 | 9 | / | /
O=C(c1ccc(Cl)cc1)C1CCCN(Cc2cccc3ncccc23)C1 (configuration not stated) | -2 | 17 | 25 | 4 | 33 | 41* | 12 | 45*
CCOC(=O)CNC(=O)CNC(=O)C(Cc1ccc(N(CCCl)CCCl)cc1)NC(C)=O (configuration not stated) | -20 | 23 | 16 | -54 | -12 | -6 | / | /
COc1ccc(CC2NCC(O)C2OC(C)=O)cc1 (configuration not stated) | 103* | 95* | 86* | 95* | 68* | 88* | 22* | 82*
c1ccc(-c2nc3ccccc3nc2-c2ccc(CN3CCC(n4nnc5ccccc54)CC3)cc2)cc1 | / | / | / | / | 18 | 26 | / | /
CCOC(=O)C1(CCc2ccccc2)CCN(Cc2cccc3c2OCO3)CC1 | 11 | 21 | 48 | 3 | 8 | -7 | / | /
COC(=O)C1=C(c2ccc(-c3ccccc3)c(F)c2)C[C@@H]2CC[C@H]1N2C(=O)NCCOc1ccc(OC)cc1 | -1 | 9 | 20 | 12 | 26 | 40* | 2 | 6
C[C@H]1CCC/C=C/[C@@H]2C[C@H](O)C[C@H]2[C@H](O)/C=C/C(=O)O1 | 90* | 68*! | 89* | 23 | 26 | 50* | 10 | 33
CN1C(=O)[C@@]23C[C@]4(c5c[nH]c6ccccc56)c5ccccc5N(S(=O)(=O)c5ccccc5)[C@@H]4N2C(=O)[C@@H]1SS3 | / | / | / | / | / | 107* | 88* | 90*
C=C1C(=O)C(C)=C2C(=O)N3Cc4[nH]c5ccccc5c4CC3(C(=O)OC)C12 (configuration not stated) | / | / | / | / | -8 | 7 | / | /
CCOC(=O)[C@]12Cc3cc(C)ccc3[C@H]1N(C1CCCCC1)C(=O)c1ccccc12 | 61 | / | / | / | 20 | 36 | / | /
O=C(NCCN1CCC2(CC1)C(=O)NCN2c1ccccc1)c1ccc2ccccc2c1 | / | / | / | / | -15 | 6 | / | /
C[C@]12C[C@H](O)[C@@H](O)C[C@@H]1CC[C@@H]1[C@@H]2CC[C@]2(C)C(=O)CC[C@@H]12 | 3 | 8 | / | 5 | 8 | 9 | / | /
COc1ccc(CC(=O)N2CCN(C)CC2)cc1 | 1 | 17 | -3 | -14 | 10 | 18 | / | /
CC(=O)OC1(C)CC(C)C(=O)C(C(O)CC2CC(=O)NC(=O)C2)C1 (configuration not stated) | 103* | 95* | 89* | 96* | 65* | 91* | 15* | 84*
CCC(C)C(NC(=O)CCCNC(=O)CCC(=O)OC1O[C@H]2OC3(C)CC[C@H]4[C@H](C)CCC(C1C)C24OO3)C(=O)O (some centres not stated) | 90* | 68* | / | 47 | -24 | 49* | -1 | 46*
C[C@@H]1O[C@@H](O[C@H]2C[C@@H](O)[C@]3(CO)[C@H]4[C@H](O)C[C@]5(C)[C@@H](C6COC(=O)C6)CC[C@]5(O)[C@@H]4CC[C@]3(O)C2)[C@H](O)[C@H](O)[C@H]1O (some centres not stated) | 99* | 57 | 2 | 69* | 19 | 68* | 21* | 59*
CN(Cc1cccc(-c2cccnc2)c1)C(=O)Oc1ccc([N+](=O)[O-])cc1 | 41 | / | / | / | 52 | 51* | 9 | 31
CCOc1cccc(CNCCc2c(C)[nH]c3ccc(OC(F)(F)F)cc23)c1O | 28 | 23 | 45 | 22 | 26 | 51* | -3 | 41*
COc1ccc(-[n+]2c(-c3ccccc3)cc(-c3ccc(C)cc3)cc2-c2ccccc2)cc1 | 86* | 79* | 91* | 66* | 37 | 77* | / | /
COC(=O)C12OCC34C(CC5C(C)=C(O)C(=O)CC5(C)C3C(O)C1O)OC(=O)C(OC(=O)/C=C(\C)C(C)C)C24 (configuration not stated) | 98* | 94* | 88* | 96* | 74* | 94* | 20* | 88*
CC1OC(OC2CC(O)C3(CO)C4C(O)CC5(C)C(C6=CC(=O)OC6)CCC5(O)C4CCC3(O)C2)C(O)C(O)C1O (configuration not stated) | 103* | 92* | 4 | 90* | 73* | 84* | 53* | 80*
CCOC(=O)[C@]12Cc3cc(C)ccc3[C@H]1N(C1CCCCC1)C(=O)c1cc(OC)ccc12 | 94* | / | / | / | 19 | 52* | 25* | 36
O=[N+]([O-])c1ccc(N2CCNCC2)c(Cl)c1 | 1 | 0 | 15 | 12 | 24 | 4 | / | /
Cc1cc(C)c(S(=O)(=O)N2Cc3ccccc3-n3nncc3C2)c(C)c1 | 12 | -1 | / | 15 | 31 | 40* | 0 | 18
SMILES | NR5A2 inv ag | SRC3 inh | Gli-Sufu block | SRC1 inh | SRC2 inh | COUP-TFII inh | Gal4-VP16 ctr | COUP-TFII conf
CNc1ccc2oc(C[C@H]3O[C@@]4(CC[C@H]3C)O[C@H]([C@H](C)C(=O)c3ccc[nH]3)[C@H](C)C[C@H]4C)nc2c1C(=O)O | 0 | -18 | 83* | -15 | 6 | 10 | / | /
CC=CC(C)=CC(C)C(=O)CC(O)CC1CC(=O)NC(=O)C1 (configuration not stated) | 41 | 0 | / | 21 | -13 | 39* | / | /
CC(=O)OC1C(O)C(C)OC(OC2C(OC(=O)C3CCC4C(C3)OC3(CC(OC(=O)/C=C/c5ccccc5)C(C)CO3)C43CO3)OC(C)C(O)C2OC(C)=O)C1O (configuration not stated) | 99* | 95* | 90* | 96* | 72* | 91* | 23* | 87*
O=C(c1ccc(Cl)cc1)C1CCCN(Cc2cccc3cccnc23)C1 (configuration not stated) | 15 | 30 | 7 | 6 | 24 | 9 | / | /
CC(C)C(CN1CCC(C)(c2cccc(O)c2)[C@@H](C)C1)NC(=O)C1Cc2ccc(O)cc2CN1 (some centres not stated) | / | / | / | / | 8 | -12 | / | /
C=CCN(CC#CCO)Cc1ccc(OC)cc1OC | / | / | / | / | 15 | -7 | / | /
C=C1C(C)C2C(Cc3ccccc3)NC(=O)C23C(OC(C)=O)C=CC(C)(O)CC(C)CC=CC3C1O (configuration not stated) | 15 | 13 | 30 | -35 | 3 | -27 | / | /
Fc1ccc(C[n+]2c(-c3ccccc3)cc(-c3ccccc3)cc2-c2ccccc2)cc1 | / | / | 43 | / | -4 | 23 | / | /
O=C(NC(CCC(O)CO)P(=O)(Oc1ccccc1)Oc1ccccc1)OCc1ccccc1 (configuration not stated) | / | / | / | / | 11 | -38 | / | /
CC[C@H](C(N)=O)N1CCCC1=O | / | / | / | / | -26 | -14 | / | /
O=C(NC(Cc1ccccc1)P(=O)(O)Oc1ccccc1)OCc1ccccc1 (configuration not stated) | / | / | / | / | 5 | 6 | / | /
